VLA-4 inh = inhibition in human VLA-4 binding assay, primary screen, VLA-4 allosteric modulator project, MLPCN library, flow cytometry, VLA-4 expressing cells; AID 2557, 2010; inhibition, % (about 7 µM as worked out from the volumes in the protocol); ligand binding flow cytometry; hit rate 0.2% among 330,000; Integrin alpha-4 (Homo sapiens), P13612; in the data active = inhibition above about 50%
Rev-erbA mod = modulators of Rev-erb alpha DNA binding, primary screen, biochemical, FITC-DNA, fluorescence polarization, uHTS; hit rate 0.79% among 370,000; AID 1259318, 2017; activity, % at 10 µM; Nuclear receptor subfamily 1 group D member 1 (Homo sapiens), P20393; Rev-erbα–FITC-DNA binding, 90 min;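 active = activity above about 14%, limit read from the data; passing the limit was not always enough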;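 note: 0% = DMSO wells with 35 nM protein and 100% = DMSO wells with 750 nM protein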
ABCB6 inh MLPCN = ABCB6 transporter inhibitors, primary screen, K562-ABCB6 cells, flow cytometry, MLPCN library; AID 602162, 2011; fluorescence ratio to DMSO, % at 10 µM; ATP-binding cassette sub-family B member 6 (Homo sapiens), Q9NP58; hit rate 0.19% among 360,000; K562-ABCB6 porphyrin accumulation, 1 h; hits give low values;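 active = fluorescence ratio to DMSO below 75%, the collection mean minus 3 SD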;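 note: signal is porphyrin accumulated inside mitochondria; 100% equals median channel fluorescence of DMSO control wells; lower ratio means ABCB6 inhibition with less porphyrin fluorescence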
Exocytosis inh = LAMP-1 surface exposure blockers, TALL-104 cells – cell-based, flow cytometry, MLPCN library, primary screen; TALL-104 LAMP-1 surface exposure; cells stimulated with thapsigargin and PMA; inhibition, % at 10 µM; hit rate 0.66% among 360,000;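 active = inhibition above about 55%, limit read from the data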
PG9 Ab binder = binders of HIV-1 gp120 antibody PG9, primary screen, biochemical, TR-FRET. hit rate 0.43% among 360,000. TR-FRET gp120-PG9 antibody binding. HIV-1 gp120 / PG9 antibody interaction. inhibition, % at 6.7 µM. AID 624416, 2012; in the data active = inhibition above about 8.5%
Numbers without * were called inactive; i = inactive; / = not tested or not shown. Only some compounds are listed: those with a hit (about 2% of all), similar ones and a draw of the others.

SMILES	VLA-4 inh	Rev-erbA mod	ABCB6 inh MLPCN	Exocytosis inh	PG9 Ab binder
COc1ccc(CNC(=O)C(c2ccc(C)o2)N(C(=O)c2snc(C(N)=O)c2N)c2ccccc2OC)cc1 (stereo not drawn)	10	1	98	73*	1
COc1cccc(/C(C)=N/NC(=O)Cc2c(C)[nH][nH]c2=O)c1	-7	-5	99	-1	-2
COc1cc(CCC(=O)OCC(=O)NCc2ccccc2)cc(OC)c1OC	32	/	100	0	1
N#CC1=C(N)NC(=S)C(C(N)=O)C1c1ccc(Cl)cc1Cl (stereo not drawn)	25	3	101	99*	0
COc1ccccc1CNCC(O)Cn1c2ccccc2c2ccccc21 (stereo not drawn)	14	9	104	87*	0
CCN1CCN(CCCNC(=O)c2ccc(/C=C3/Oc4ccccc4N(Cc4cccc(C)c4)C3=O)cc2)CC1	6	/	102	46	/
Cc1cccc(NCCC(=O)c2ccc([N+](=O)[O-])cc2)c1C	-2	1	96	107*	-1
COc1ccc(NC(=S)N2CCC(c3nc4ccccc4[nH]3)CC2)c(OC)c1	34	8	66*	0	1
Cc1ccc(/C=C/C(=O)N2CC(C)CC(C)C2)o1 (stereo not drawn)	-2	-2	104	102*	-1
CCN(C[C@H]1N[C@@](C)(C(=O)OC)[C@H]2C(=O)N(Cc3ccccc3)C(=O)[C@@H]12)C(=O)C1CCCCC1	-4	7	97	4	1
CS(=O)(=O)c1ccc(C(O)[C@H](CF)NC(=O)C(Cl)Cl)cc1 (stereo partly drawn)	/	6	/	/	/
O=C1NC(c2ccccc2)c2c(-c3ccccc3)n[nH]c21 (stereo not drawn)	/	-7	/	/	-2
CC(=O)Nc1cccc(Nc2nc(-c3ccccc3)nc3ccccc23)c1	14	-1	91	2	0
O=C(CCCCCn1c(=S)[nH]c2ccc(N3CCOCC3)cc2c1=O)NCCc1ccccc1	-16	-1	98	-1	1
COc1nc(N)nc(NC(=O)c2cccs2)c1N=O	17	2	95	105*	-24
c1ccc2[nH]ccc2c1	/	0	/	/	/
CCc1ccc(/C=C2\SC(=S)N(CCCC(=O)N3CCN(C)CC3)C2=O)cc1	/	0	102	72*	0
CCOc1cc(/C=C2\CN(CC)C/C(=C\c3ccc(O)c(OCC)c3)C2=O)ccc1O	3	-1	100	57*	-4
Cc1cc2nc(/C=C/c3nc4cc(C)c(C)cc4[nH]3)[nH]c2cc1C	-6	-9	104	0	1
Cc1ccc(Nc2ccccc2)cc1	-8	1	105	1	-2
O=C1C2C(C(=O)N1/N=C/c1ccc(N3CCCCC3)o1)C1C=CC2C12CC2 (stereo not drawn)	14	7	97	68*	-2
CCS(=O)(=O)c1ncc(Cl)c(C(=O)Nc2ccccc2OC)n1	-21	-6	69*	24	1
Nc1ccc(C#Cc2ccc3c(=O)c4ccccc4oc3c2)cc1	-57	-5	115	9	1
COC(=O)c1ccccc1N/C=C1\CCc2c(c(C)nn2-c2ccccn2)C1=O	-16	-3	89	65*	0
N/C(=N\OS(=O)(=O)c1ccc(Br)cc1)c1ccncc1	4	3	63*	0	-1
SMILES	VLA-4 inh	Rev-erbA mod	ABCB6 inh MLPCN	Exocytosis inh	PG9 Ab binder
CCN1/C(=C/c2ccc3cc(C)ccc3[n+]2C)Sc2ccc3sccc3c21	/	12	i	62*	-34
C=CCOC(=O)C1=C[C@H](C(C)(C)C)[C@@H](CCCO)[C@H](OCC)O1	/	-4	97	69*	0
CCn1c(SCC(=O)Nc2ccc(Cl)cc2)nc2nc3c(cc2c1=O)CCCC3	11	0	100	2	5
CCc1ccccc1NC(=O)CSc1nc2cc(C(=O)NCC3CCCO3)ccc2c(=O)n1CC1CCCO1 (stereo not drawn)	/	2	100	-1	-1
Cc1cccc(NC(=O)c2cc3c(=O)n4ccccc4nc3n(CC(C)C)c2=N)c1	68*	-4	101	24	0
COc1ccc(-n2c(C)c(C)c3c(NCCN(C)C)ncnc32)cc1	12	-1	98	-7	0
